PubChem BioAssay (NCATS)
Where “and” joins values, the source holds several entries; their conditions need not be identical. Equal values may be shown once. Records with an inconclusive call do not appear. Calls of active or inactive are those of the source. Unless noted, the call rests on the fitted dose curve; in most records, active means well fitted curve in the direction sought with a large enough effect; inconclusive means small, poorly fitted or top-dose-only effect, or another doubt; inactive means no such curve, though single readings can be large; an effect the other way counts as inactive or inconclusive.

Legend:
[1] = Cell Viability - MRC5 (AID 434; calls by dose curve;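 further: potency means the concentration at half of the fitted maximal effect; cells exposed to compound for 40 hours at 37 °C; potency reflects cytotoxicity seen as loss of intracellular ATP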); conditions: MRC5 lung fibroblast viability, qHTS
Summary of the method: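 qHTS cytotoxicity in human lung fibroblast MRC5 cells; 40 hr treatment, 37 °C; cellular ATP by luciferase luminescence; DMSO = 0%, 100 uM tamoxifen = 100% inhibition; Hill-fit AC50.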

[2] = Cellular Toxicity (caspase-3) HepG2 (AID 654); conditions: HepG2 caspase-3 activation, luminescence; series mostly up to 92.2 µM;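 further: cells exposed to compound for 16 hours before reading; 0% = DMSO alone and 100% = caspase signal from 100 µM tamoxifen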
Summary of the method: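 HepG2 cells (1500/well) were treated 16 h at 37 °C in complete medium, then caspase 3/7 activity was read by Caspase-Glo luminescence. Data were normalized to DMSO and 100 uM tamoxifen; AC50 came from Hill-equation fits of qHTS concentration-response.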

[3] = Cellular Toxicity (caspase-3) HUV-EC-C (AID 656); conditions: HUV-EC-C cells, caspase-3 activation (apoptosis); series mostly up to 92.2 µM
Summary of the method: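 Concentration-dependent caspase 3/7 induction was assessed in HUV-EC-C cells exposed for 16 hours. Data scaled between DMSO and tamoxifen (100 uM) controls.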

[4] = Cellular Toxicity (caspase-3) SHSY5Y (AID 657); conditions: SH-SY5Y caspase-3 activation; series mostly up to 91.7 µM
Summary of the method: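 Readout: caspase-cleaved peptide-aminoluciferin substrate driving luciferase light in SH-SY5Y neuroblastoma cells after 16 h treatment. Response normalized to DMSO and 10 uM staurosporine controls.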

[5] = Cellular Toxicity (caspase-3) BJ (AID 658); conditions: BJ fibroblasts, luminescence; Potency: caspase-3 activation; series mostly up to 91.7 µM
Summary of the method: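 Readout: Caspase-Glo 3/7 luminescence increase in BJ cells after 16 hr treatment at 37 °C. Staurosporine and tamoxifen served as positive controls; AC50 values came from Hill modelling of data normalized to DMSO and 10 uM staurosporine.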

[6] = Cellular Toxicity (caspase-3) MRC-5 (AID 659); conditions: MRC-5 cells, luminescence, normalized: DMSO 0%, 10 µM staurosporine 100%; series mostly up to 91.7 µM
Summary of the method: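 Concentration-dependent caspase 3/7 activation is measured in human normal lung fibroblasts (MRC-5) following 16-hour treatment. AC50 values come from standard Hill-equation modeling of luminescence normalized to DMSO and 10 uM staurosporine.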

[7] = Cellular Toxicity (caspase-3) SK-N-SH (AID 661); conditions: SK-N-SH caspase-3 activation, qHTS, DMSO as zero, staurosporine as full; series mostly up to 91.7 µM
Summary of the method: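 Human SK-N-SH neuroblastoma cells, 1500/well, were exposed to compounds for 16 hours at 37 °C. Caspase-Glo 3/7 luminescence was normalized to DMSO (basal) and 10 uM staurosporine (100%), and AC50 came from a Hill fit.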

[8] = Cellular Toxicity (caspase-3) H-4-II-E (AID 663); conditions: H-4-II-E rat hepatoma; Potency: caspase-3 activation; series mostly up to 92.2 µM;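 further: cells exposed to compound for 16 hr before readout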
Summary of the method: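 Apoptosis induction is scored as increased luminescence from caspase 3/7 substrate cleavage in rat hepatoma H-4-II-E cells exposed to compound for 16 hr. Activity is scaled between DMSO and 100 uM tamoxifen.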

[9] = Cellular Toxicity (caspase-3) Hek293 (AID 664); conditions: HEK293 caspase-3 activation, DMSO = 0%, 100 µM tamoxifen = 100%; at 92.2 µM (top of the series);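 further: cells exposed to compound for 16 h at 37 °C before readout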
Summary of the method: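 HEK293 cells in complete medium treated 16 h at 37 °C, then Caspase-Glo 3/7 luminescence read after 20 min at room temperature. Normalized to DMSO and 100 uM tamoxifen; AC50 from Hill fit of concentration-response.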

[10] = Cellular Toxicity (caspase-3) N2a (AID 665); conditions: N2a cells, luminescence, normalized: DMSO 0%, 10 µM staurosporine 100%; series mostly up to 92.2 µM;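 further: compound exposure lasted 16 h at 37 °C before readout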
Summary of the method: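 Mouse N2a neuroblastoma cells, 1500 per well, treated 16 h at 37 °C in complete medium; caspase-3/7 activity by Caspase-Glo luminescence after 1 h. Normalized to DMSO and 10 uM staurosporine; AC50 from Hill fits.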

[11] = Cellular Toxicity (caspase-3) Renal Proximal Tubule (AID 667); conditions: renal proximal tubule cells, primary cells freshly taken from rat; Potency: caspase-3 activation; series mostly up to 91.7 µM;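 further: cells exposed to compound for 16 hours at 37 °C before detection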
Summary of the method: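 Caspase-Glo 3/7 read-out, rat primary kidney proximal tubule cells. Compound exposure 16 h, 37 °C; detection after 1 h at RT. Activity scaled to DMSO and 10 uM staurosporine.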

[12] = MultiTox-Fluor Cytotoxicity Assay - LYMP1-001 - Dead Cells (AID 946); conditions: LYMP1-001 lymphoblastoid cells, dead-cell protease fluorescence; series mostly up to 92.2 µM
Summary of the method: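 Cytotoxicity as increased dead-cell protease fluorescence (bis-AAF-R110, 485/520 nm), read 60 min after MultiTox-Fluor reagent. Human lymphoblastoid line exposed 16 h; Hill-fitted AC50, with DMSO as 0% and 15 uM tetraoctylammonium bromide as 100%.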

[13] = MultiTox-Fluor Cytotoxicity Assay - LYMP1-003 - Live Cells (AID 962); conditions: LYMP1-003 lymphoblastoid cells, MultiTox-Fluor live-cell protease fluorescence; series mostly up to 92.2 µM;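 further: 0% = DMSO only and full loss = 92 µM tetraoctylammonium bromide; cytotoxic hits lower the live-cell protease signal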
Summary of the method: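 LYMP1-003 lymphoblastoid cells, 2500/well in complete medium, treated 16 h at 37 C; live-cell protease cleavage of GF-AFC read by fluorescence (Ex/Em 405/510) after 60 min reagent; AC50 from Hill fits of concentration-response.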

[14] = Cell Viability - LYMP1-003 - Assay at 24 hr (AID 963); conditions: LYMP1-003 lymphoblastoid cell viability; series mostly up to 92.2 µM;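 further: plate controls were DMSO only for no effect and tetraoctylammonium bromide positive control for full effect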
Summary of the method: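 Human lymphoblastoid LYMP1-003 cells, 2500/well, treated 24 h at 37 C in complete medium. Viability read as intracellular ATP by CellTiter-Glo luminescence after 30 min at room temperature; AC50 from Hill-equation fits of qHTS concentration-response.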

[15] = qHTS Assay for Identification of Small Molecule Inducers of Hypoxia Response (AID 2120; active means well fitted curve in the direction sought with a large enough effect in the signal ratio, with a control signal flat, not every such curve was filed as active; the % refers to the signal ratio; further: 0% is about no effect); conditions: hypoxia response reporter cells, beta-lactamase ratio readout; series mostly up to 104 µM
Summary of the method: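 HRE-bla ME-180 cells in Opti-MEM with 0.5% dialyzed FBS, pre-plated 4-5 h, then compound titration for 17 h at 37 degrees Celsius. CCF4 loaded 2.5 h at room temperature; 460/530 nm ratio gave %Activity and AC50 for induction.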

[16] = biological target: Peroxisome proliferator-activated receptor alpha (Homo sapiens) (UniProt Q07869); assay: qHTS assay for small molecule agonists of the peroxisome proliferator-activated receptor alpha (PPARalpha) signaling pathway (AID 651778); conditions: PathHunter PPARalpha complementation, chemiluminescence, 6 h; max response: active compounds read high; further: % of control where 0% means no effect
Sequence of Peroxisome proliferator-activated receptor alpha (Homo sapiens) (Q07869 whole entry, looked up): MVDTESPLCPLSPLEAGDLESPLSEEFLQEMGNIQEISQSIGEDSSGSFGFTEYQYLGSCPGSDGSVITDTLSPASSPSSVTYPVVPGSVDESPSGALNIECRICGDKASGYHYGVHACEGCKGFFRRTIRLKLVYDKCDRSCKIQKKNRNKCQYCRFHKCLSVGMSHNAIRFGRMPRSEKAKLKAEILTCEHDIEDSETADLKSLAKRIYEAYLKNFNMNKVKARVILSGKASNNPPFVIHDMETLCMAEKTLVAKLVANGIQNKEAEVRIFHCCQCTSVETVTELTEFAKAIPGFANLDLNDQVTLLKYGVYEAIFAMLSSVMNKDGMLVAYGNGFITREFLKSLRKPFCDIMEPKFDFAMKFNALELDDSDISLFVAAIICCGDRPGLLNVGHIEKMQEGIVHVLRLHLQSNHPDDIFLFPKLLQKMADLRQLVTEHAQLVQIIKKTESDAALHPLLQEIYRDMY
Summary of the method: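 Chemiluminescence from complemented enzyme reported PPARalpha activation in cells after 6 hr of compound treatment at 37 C. The detection reagent was incubated for 60 min at room temperature, and compounds were scored as agonists.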

[17] = qHTS assay for small molecule agonists of the antioxidant response element (ARE) signaling pathway measured by Nrf2-dependant transcriptional activity - cell viability counter screen (AID 720653; active means well fitted curve in the direction sought with a large enough effect in the repeat runs; an effect the other way counts as inactive or inconclusive; further: on the % scale 0 is the no-effect control and ±100 the full control effect); conditions: ARE-bla HepG2 viability, CellTiter-Glo ATP luminescence, 16 h; max response: active compounds read low
Summary of the method: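 Cytotoxicity counter screen: intracellular ATP quantified by CellTiter-Glo luminescence in the same ARE-bla HepG2 plates, after 16 h compound exposure and a 2 h beta-lactamase substrate step.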

[18] = qHTS assay for cell viability of the p53RE-bla HCT-116 cell line (AID 743292); conditions: p53RE-bla HCT-116 viability, ATP luminescence, 16 h; series mostly up to 95 µM; further: on the % scale 0 is the no-effect control and ±100 the full control effect; nearly all actives have a fitted effect of over 55% in size
Summary of the method: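 ATP-based luminescence, 16 h compound exposure at 37 C, p53RE-bla HCT-116 cells at 4,000/well.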

[19] = Cellular Toxicity (caspase-3) Mesangial (AID 660); conditions: mesangial cells, normalized: DMSO 0%, 100 µM tamoxifen 100%; series mostly up to 91.7 µM;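 further: cells exposed to compound for 16 h before the caspase read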
Summary of the method: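 Human renal glomerular mesangial cells, 1000/well, 5 h at 37 C before 16 h compound treatment. Caspase-Glo 3/7 luminescence after 20 min; normalized to DMSO and 100 uM tamoxifen, AC50 from Hill fit.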

[20] = qHTS assay for cell viability of HEK293 cells (AID 743288); conditions: ATP luminescence (CellTiter-Glo), 18 h; max response: active compounds read low; further: on the % scale 0 is the no-effect control and ±100 the full control effect; nearly all actives have a fitted effect of over 50% in size
Summary of the method: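 Luminescent ATP quantitation served as the viability read-out. Cells (parental HEK293, 2,000/well) received compounds after at least 5 h at 37 C and were exposed for 18 h before a 30 min room-temperature reagent step.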

CC/C=C/C/C=C/C/C=C/CCCCCCCC(=O)OCC
inactive: Potency [1] > 92 µM | Potency [2] | Potency [3] | Potency [4] | Potency [5] | outcome [6] | outcome [7] | Potency [8] | caspase-3 activation [9] 7.96% | outcome [10] | Potency [11] | Potency [12] | Potency [13] | Potency [14] | Potency [15] | max response [16] 19.5% | max response [17] -18.4% | Potency [18]

CC(=O)CC(=O)Nc1ccccc1
inactive: Potency [1] > 92 µM | Potency [2] | Potency [3] | Potency [4] | Potency [5] | outcome [6] | outcome [19] | outcome [7] | Potency [8] | caspase-3 activation [9] -0.00159% | outcome [10] | Potency [11] | Potency [12] | Potency [13] | Potency [14] | Potency [15] | max response [16] 0.169% and 0.0126% | max response [17] -0.0894% and -4.18% | max response [20] 2.12% and -0.894% | Potency [18]

Cc1cc(=O)oc2cc(O)cc(O)c12
inactive: Potency [1] > 92 µM | Potency [2] | Potency [3] | Potency [4] | Potency [5] | outcome [6] | outcome [19] | outcome [7] | Potency [8] | caspase-3 activation [9] -0.488% | outcome [10] | Potency [11] | Potency [12] | Potency [13] | Potency [14] | Potency [15] | max response [16] 0.255% | max response [17] 0.736% | max response [20] -8.02% | Potency [18]

OCC(CO)(CBr)CBr
inactive: Potency [1] > 92 µM | Potency [2] | Potency [3] | Potency [4] | Potency [5] | outcome [6] | outcome [19] | outcome [7] | Potency [8] | caspase-3 activation [9] -0.451% | outcome [10] | Potency [11] | Potency [12] | Potency [13] | Potency [14] | Potency [15] | max response [16] -0.558% and -3.38% | max response [17] 9.25% and 7.51% | max response [20] -6.95% and -8.44% | Potency [18]

C=CC(C)(O)CCCC(C)CCCC(C)CCCC(C)C (stereo not drawn)
inactive: Potency [1] > 92 µM | Potency [2] | Potency [3] | Potency [4] | Potency [5] | outcome [6] | outcome [19] | outcome [7] | Potency [8] | caspase-3 activation [9] 1.05% | outcome [10] | Potency [11] | Potency [12] | Potency [13] | Potency [14] | Potency [15] | max response [16] 2.41% | max response [17] 0.618% | max response [20] -8.32% | Potency [18]

C=C(C#N)C(=O)OCC
inactive: Potency [1] > 92 µM | Potency [2] | Potency [3] | Potency [4] | Potency [5] | outcome [6] | outcome [19] | outcome [7] | Potency [8] | caspase-3 activation [9] -3.19% | outcome [10] | Potency [11] | Potency [12] | Potency [13] | Potency [14] | Potency [15] | max response [16] -1.15% | max response [17] -14.3% | max response [20] -12.8% | Potency [18]
